T1: SPSB2 26-221 SPRY (domain begin residue: 26, domain end residue: 221), Q99619
T1 chain: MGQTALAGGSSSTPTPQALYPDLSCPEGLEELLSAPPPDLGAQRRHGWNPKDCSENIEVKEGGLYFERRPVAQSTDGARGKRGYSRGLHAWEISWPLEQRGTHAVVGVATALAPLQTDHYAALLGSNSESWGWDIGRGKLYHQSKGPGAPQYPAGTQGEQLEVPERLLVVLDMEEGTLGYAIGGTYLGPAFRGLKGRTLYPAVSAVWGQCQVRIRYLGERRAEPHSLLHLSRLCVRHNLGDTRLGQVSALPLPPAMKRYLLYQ

T2: STAM 1-143 VHS (domain begin residue: 1, domain end residue: 143), Q92783
T2 chain: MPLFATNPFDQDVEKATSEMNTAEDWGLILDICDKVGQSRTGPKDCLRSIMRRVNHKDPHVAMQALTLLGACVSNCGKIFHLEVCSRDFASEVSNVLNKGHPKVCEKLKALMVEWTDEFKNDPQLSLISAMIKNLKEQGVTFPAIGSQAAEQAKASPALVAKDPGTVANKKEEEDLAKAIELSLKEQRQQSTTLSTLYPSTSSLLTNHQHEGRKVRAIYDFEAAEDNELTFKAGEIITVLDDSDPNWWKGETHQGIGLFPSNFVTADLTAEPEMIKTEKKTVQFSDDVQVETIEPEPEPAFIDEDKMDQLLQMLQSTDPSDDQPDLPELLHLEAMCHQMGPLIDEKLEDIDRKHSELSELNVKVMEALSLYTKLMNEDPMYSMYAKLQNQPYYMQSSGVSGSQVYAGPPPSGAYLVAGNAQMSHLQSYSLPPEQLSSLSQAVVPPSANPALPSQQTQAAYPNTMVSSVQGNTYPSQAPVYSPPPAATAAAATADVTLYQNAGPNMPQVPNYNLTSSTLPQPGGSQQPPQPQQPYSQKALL

T3: SPSB4 1-273 SPRY (domain begin residue: 1, domain end residue: 273), Q96A44
T3 chain: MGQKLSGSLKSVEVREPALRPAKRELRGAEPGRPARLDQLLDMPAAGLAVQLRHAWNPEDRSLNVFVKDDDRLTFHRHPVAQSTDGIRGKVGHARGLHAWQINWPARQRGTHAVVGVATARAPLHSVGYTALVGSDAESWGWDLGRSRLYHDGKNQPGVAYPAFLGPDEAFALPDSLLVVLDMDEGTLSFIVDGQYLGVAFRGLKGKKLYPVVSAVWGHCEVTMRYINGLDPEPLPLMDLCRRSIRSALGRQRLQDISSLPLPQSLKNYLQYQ

For one assay, the target named is T1, SPSB2 26-221 SPRY (domain begin …. In words: phage ELISA signal ratio (GST-PRM binding over GST background); higher = stronger binding of peptide-phage to the PRM. The method, boiled down:
(§1)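 Each value is the phage ELISA signal on the glutathione S-transferase (GST)-domain fusion divided by the signal on GST alone. Human peptide recognition domains were expressed in 96-well plates, fused to the C-terminus of GST, and selected against an M13 phage library carrying randomized, cysteine-free, glycine-flanked hexadecapeptides on the gene-8 major coat protein. After five selection rounds, approximately 48 individual clones from rounds 4 and 5 were tested by phage ELISA, and positive clones were sequenced.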
As to YPQWLASSRGEMNNNI, the “phage ELISA signal ratio” value is 36.2.

DKYWPVDPNNNMPRFG: the “phage ELISA signal ratio” value came to 37.4.

As for EYTLDENANMEQLWEV, the “phage ELISA signal ratio” value is 35.8.

With AGPDWNHNRLTFNHPQ, the “phage ELISA signal ratio” value was found to be 35.2.

RFPMYDHNANLLPLPQ: the “phage ELISA signal ratio” value stood at 38.1.

As to HLEQDWNGNWLMNEKD, the “phage ELISA signal ratio” value came out at 41.2.

For the molecule MDWNNNWNHSLESTQN, the “phage ELISA signal ratio” value worked out at 36.1.

In the case of KQDYLNVTDWNNNAVM, the “phage ELISA signal ratio” value turned out to be 44.7.

Turning to MEKDMNGNMAVFEMHH, the “phage ELISA signal ratio” value was found to be 39.2.

On to WDLDWAVSDHNGNVMV, for which the “phage ELISA signal ratio” value was found to be 41.6.

Turning to GFEFHPVYDWNNNIQK, the “phage ELISA signal ratio” value amounted to 36.6.

As to PARDINNNAATAYINV, the “phage ELISA signal ratio” value is 39.5.

For EVMYDWNGNASSLLMM, the “phage ELISA signal ratio” value worked out at 35.3.

MDFTDVNGNLLNAFTA: the “phage ELISA signal ratio” value was 38.3.

Consider PEFLDENNNVDVGHTW, for which the “phage ELISA signal ratio” value amounted to 38.3.

As for KKDWNNNIEAWLVGEE, the “phage ELISA signal ratio” value worked out at 36.6.

Regarding YEIMENNNWLNNAGVF, the “phage ELISA signal ratio” value was 40.1.

Regarding GFLDPNQNIVRETLIL, the “phage ELISA signal ratio” value turned out to be 34.2.

The target of another assay is T2, STAM 1-143 VHS (domain begin residue: …. Described as above. The method, boiled down:
as §1
Regarding HESMVMFTDEFFQQYL, the “phage ELISA signal ratio” value was determined as 5.23.

Turning to PFDAWPIGWEIQQQYF, the “phage ELISA signal ratio” value stood at 8.91.

On to HSEIWLMTYLDSLAMY, for which the “phage ELISA signal ratio” value was 13.

For NKHDTEEFMVRTFLSE, the “phage ELISA signal ratio” value came to 6.48.

On to AYVWDDWVWTSLPWVE, for which the “phage ELISA signal ratio” value worked out at 6.69.

For the molecule DQEWLSKPWQFWAMDM, the “phage ELISA signal ratio” value stood at 4.69.

Consider EPYMIQVPWESHWDVH, for which the “phage ELISA signal ratio” value was 9.25.

For TQFNMHDEALFMTKLF, the “phage ELISA signal ratio” value stood at 19.2.

Another assay addresses T3, SPSB4 1-273 SPRY (domain begin residue: …. Described as above. The method, boiled down: as §1
For the molecule QMDYNQNMPSIQWARE, the “phage ELISA signal ratio” value turned out to be 8.15.

For MVQDSINNNNWLVPWV, the “phage ELISA signal ratio” value was 7.42.

With WDFVGEWDSNNNTVTR, the “phage ELISA signal ratio” value was 7.05.

The values above are taken from the supplement of paper PMC7724964.
